# In PMC4336329 (PLoS ONE, 2015):
# Among all 310,000 compounds or so, about 14,000 (4.5%) showed an effect of 50% or more. Effects have a minus sign here. The full list was thinned out, with strong results kept by preference.
# Biological target: human ether-à-go-go-related gene (hERG) potassium channel (human, UniProt Q12809)
# Assay: primary screen, population patch clamp on CHO cells stably expressing hERG; higher = less effect of the substance
# 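Also: peak tail current of the secondary pulse compared with the same well before compound.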
# Sequence of human ether-à-go-go-related gene (hERG) potassium channel (Q12809 whole entry, looked up): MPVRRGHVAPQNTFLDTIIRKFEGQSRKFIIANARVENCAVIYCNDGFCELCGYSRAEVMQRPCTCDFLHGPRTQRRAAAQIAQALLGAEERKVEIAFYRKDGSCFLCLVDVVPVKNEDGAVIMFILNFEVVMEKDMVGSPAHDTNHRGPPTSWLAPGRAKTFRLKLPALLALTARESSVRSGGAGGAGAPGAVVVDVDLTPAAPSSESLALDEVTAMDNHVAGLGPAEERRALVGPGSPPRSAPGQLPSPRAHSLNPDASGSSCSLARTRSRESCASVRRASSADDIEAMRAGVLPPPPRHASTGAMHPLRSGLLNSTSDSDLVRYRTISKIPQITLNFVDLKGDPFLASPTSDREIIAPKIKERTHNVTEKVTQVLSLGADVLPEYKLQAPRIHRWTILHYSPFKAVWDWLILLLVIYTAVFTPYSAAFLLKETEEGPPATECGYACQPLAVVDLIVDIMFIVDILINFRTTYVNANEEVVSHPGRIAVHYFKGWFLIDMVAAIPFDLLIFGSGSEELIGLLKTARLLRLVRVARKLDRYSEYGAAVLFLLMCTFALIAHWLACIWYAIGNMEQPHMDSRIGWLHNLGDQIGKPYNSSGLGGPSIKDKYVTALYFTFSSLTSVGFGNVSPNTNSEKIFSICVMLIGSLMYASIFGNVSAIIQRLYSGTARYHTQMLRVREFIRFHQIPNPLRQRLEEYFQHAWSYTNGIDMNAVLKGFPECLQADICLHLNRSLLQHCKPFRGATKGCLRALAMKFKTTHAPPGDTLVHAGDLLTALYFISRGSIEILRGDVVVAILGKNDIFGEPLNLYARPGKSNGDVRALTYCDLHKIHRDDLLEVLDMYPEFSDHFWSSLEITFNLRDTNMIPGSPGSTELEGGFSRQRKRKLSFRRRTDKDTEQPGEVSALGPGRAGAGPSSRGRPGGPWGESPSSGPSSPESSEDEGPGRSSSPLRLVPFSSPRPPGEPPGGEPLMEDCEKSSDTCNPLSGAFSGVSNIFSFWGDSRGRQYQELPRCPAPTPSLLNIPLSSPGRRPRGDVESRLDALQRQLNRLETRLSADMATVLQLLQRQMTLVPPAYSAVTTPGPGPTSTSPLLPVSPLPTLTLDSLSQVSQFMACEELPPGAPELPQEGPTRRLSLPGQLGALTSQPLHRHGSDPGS
row,Structure (SMILES),"hERG current change (%, negative = inhibition) at 10uM [%]"
1,CCOC(=O)c1c(NC(=O)CSc2nnc(-c3cccnc3)n2Cc2ccco2)sc(C)c1C,-24.7
2,O=C(NCc1nc2ccccc2[nH]1)c1ccc([N+](=O)[O-])cc1,-38.5
3,Cc1nn(CCO)c2nc(-c3cccs3)cc(C(F)(F)F)c12,2.32
4,CCn1cc(CN2CCCC(CO)(Cc3ccc(F)cc3)C2)c2ccccc21 (stereo not shown),-32
5,CCN(CC)S(=O)(=O)c1ccc(N(C)Cc2cccnc2)nc1,-15.2
6,O=C(c1ccc2nc(N3CCOCC3)sc2c1)N1CCN(C(=O)c2ccco2)CC1,-47.4
7,CCn1c(CNC(=O)COc2ccc(C(C)C)cc2)nnc1SCC(=O)Nc1ccccc1,-54.2
8,O=C(/C=C/c1nc2ccccc2s1)N1CCCCCC1,-0.709
9,O=C(CN1CCOCC1)Nc1cc([N+](=O)[O-])ccc1Cl,-17
10,COC(=O)c1ccc(CC(=O)c2c(C)cc(O)cc2O)o1,0.801
11,Cc1ccc(S(=O)(=O)N(C)CC(=O)OCC(=O)NCCN2C(=O)CSC2=O)cc1,-9.67
12,O=C(OC1CCOC1=O)c1ccc(CO)cc1 (stereo not shown),27.4
13,CN1C(=O)C(CC(=O)Nc2ccc(F)cc2)N(CCCc2ccccc2)C1=S (stereo not shown),0.0595
14,CCN(C(=O)COc1ccc(C(=O)c2ccccc2)cc1)c1ccccc1,-18.9
15,O=C(CN1CCN(S(=O)(=O)c2ccc(Br)cc2)CC1)Nc1ccc2c(c1)OCO2,-62.4
16,Cc1cccc(/C=N/NC(=O)CN2CCCCCCC2)c1,-45.9
17,COCCN(CC1CCCN(C2Cc3ccccc3C2)C1)C(=O)c1cccs1 (stereo not shown),-68.5
18,O=C(Nc1ccccc1)OCc1cn(-c2ccc(Cl)cc2)nn1,22.3
19,CCOC(=O)C1(CCCc2ccccc2)CCN(C(=O)CCC2=NNC(=O)CC2)CC1,11.8
20,O=C1COc2ccc(C(=O)COC(=O)CNC(=O)c3ccccc3)cc2N1,-4.81
21,O=C(NCCN1CCN(C(=O)c2ccc([N+](=O)[O-])cc2)CC1)C(=O)Nc1ccc(F)cc1,-76.8
22,CN(CCNC(=O)C1CCC(=O)N(Cc2ccc(Cl)cc2)C1)CCc1ccccc1 (stereo not shown),-72.6
23,O=C(NNS(=O)(=O)c1ccc([N+](=O)[O-])cc1)c1ccc([N+](=O)[O-])cc1,28.6

row,Structure (SMILES),"hERG current change (%, negative = inhibition) at 10uM [%]"
1,COc1ccc(CCNC(=O)c2cc(S(=O)(=O)N(C)C)ccc2N2CCCC2)cc1OC,5.99
2,O=[N+]([O-])c1ccc(C[n+]2cccc3ccc4cccnc4c32)cc1.[Br-],-62.6
3,Cc1ccc(S(=O)(=O)N(C)C)cc1NC(=O)COC(=O)CSc1ccccc1,-21.3
4,[N-]=[N+]=CC(=O)CNC(=O)[C@@H](Cc1ccccc1)N1C(=O)c2ccccc2C1=O,6.66
5,CCN1CCN(c2ccc(NC(=O)c3cc(S(=O)(=O)N4CCCC4)ccc3Cl)cc2)CC1,-27.7
6,Cc1ccc(SCC(=O)OCC(=O)N(C)CC(=O)Nc2ccc(F)cc2)cc1C,-38.7
7,CC(C)CCCN1C(Nc2ccccc2)=NC[C@@H]1CC(C)C,-60.1
8,Cc1c(C(=O)OCC(C)(C)CN(C)C)oc2ccccc12.Cl,-52
9,Cc1ccccc1-c1nc(CN2CCN(C(=O)c3ccco3)CC2)c(C)o1,-5.18
10,CN1CCN(CCCNC(=O)CCN2C(=O)COc3ccccc32)CC1,0.334
11,COc1ccc(CCNC(=O)c2ccc(Cl)c(S(=O)(=O)N3CCCC3)c2)cc1,-56.6
12,CCNC(=S)N1CCN(CCN=CC2=C(O)CC(C)(C)CC2=O)CC1,-9.75
13,CCN(CC)CCCOc1ccc(Cl)c(Cl)c1,-60.5
14,COc1ccc(C2C(C(=O)N3CCCC3)CC(=O)N2c2ccc(OC)cc2)cc1 (stereo not shown),0.91
15,COc1cccc(-n2nc(C(=O)N3CCN(Cc4ccccc4)CC3)c3ccccc3c2=O)c1,-50.3
16,O=C1CCCN1CN(C(=O)c1ccc2c(c1)OCO2)c1cccc(Cl)c1,-7.64
17,COc1cccc(OCCOCCNCCO)c1,-6.7
18,c1ccc2c(c1)OCC(CNc1ncnc3sccc13)O2 (stereo not shown),-20.9
19,CCOc1ccc2nc(N(CCCN(C)C)C(=O)c3ccc(C(=O)c4ccccc4)cc3)sc2c1.Cl,-35.5
20,COc1ccc(NC(=O)CN(C)C(=O)c2ccc(N3CCOCC3)c([N+](=O)[O-])c2)cc1,-46.3
21,COc1cc(/C=N/NC(=O)CSc2n[nH]c(=O)[nH]c2=O)cc(OC)c1O,28.8
22,CCc1nc(N2CCNCC2)c(C#N)c2c1CSC(C)(C)C2,2.02
23,CSCCC(NC(=O)c1ccc(Cl)cc1)C(=O)OCC(=O)NCc1ccco1 (stereo not shown),-23.8

row,Structure (SMILES),"hERG current change (%, negative = inhibition) at 10uM [%]"
1,O=C(Nc1ccc(C(F)(F)F)cc1)c1csc(-c2ccncc2)n1,-25.4
2,Cc1ccc(S(=O)(=O)[N-]c2nc3ccccc3nc2-n2cc[n+](Cc3ccccc3)c2)cc1,11
3,CCOC(=O)CSc1nc(-c2ccncc2)ccc1C#N,-61.6
4,N#CC1(NC(=O)COC(=O)c2ccc(-c3ccc(O)cc3)cc2)CCCCC1,7.22
5,CC(C)NC(=O)C(=O)Nc1cc2c3c(c1)CCC(=O)N3CCC2,11.4
6,O=C(c1ccc(Cl)cc1)N1N=CCC1(O)c1ccc(Cl)cc1 (stereo not shown),15.7
7,O=C(CCn1nc(-c2ccc(Cl)cc2)ccc1=O)N1CCC2(CC1)OCCO2,-39.8
8,Cn1c(SCC(=O)N/N=C/c2ccco2)nc2ccccc21,-2.38
9,O=C([O-])c1cc(=O)[nH]c2ccc(S(=O)(=O)Nc3ccc(F)cc3)cc12.[K+],23.5
10,CC(=O)c1ccc(OCC(O)CN2CCN(CCN3C(=O)c4cccc5cccc(c45)C3=O)CC2)cc1.Cl (stereo not shown),-34.1
11,CCN(CC)S(=O)(=O)c1ccc(OC)c(NC(=O)CSc2cc(Cl)ccc2Cl)c1,-2.76
12,Fc1ccccc1-c1nnc2c3ccccc3nc(N3CCOCC3)n12,-9.92
13,O=S(=O)(Cc1ccccc1Cl)c1ncn[nH]1,14.2
14,O=C(O)c1ccc(NS(=O)(=O)c2ccc(C(=O)Nc3ccccc3)cc2)cc1,-8.65
15,CC1CCN(C(=O)COC(=O)c2cc(Cl)cc(Cl)c2N)CC1,-19.9
16,O=C(/C=C/c1ccc2c(c1)OCO2)c1c(O)n(CCc2ccccc2)c(=O)[nH]c1=O,1.79
17,CC(C)Oc1cccc(C(=O)C2CCCN(C(=O)c3cc(C4CC4)[nH]n3)C2)c1 (stereo not shown),-19.9
18,CC(Sc1nnc(COc2ccc(Cl)cc2)n1Cc1ccccc1)C(=O)O (stereo not shown),3.06
19,COc1ccccc1N1CCN(CC(O)COc2ccc(C)c(C)c2)CC1.Cl (stereo not shown),-55.9
20,CCOc1ccccc1N1CCN(Cc2c(C)n(C)n(-c3ccccc3)c2=O)CC1,-20.5
21,Br.COC(=O)CN1C2=NCCCN2c2ccccc21,-11.8
22,O=C(CN1CCN(Cc2ccccc2)CC1)Nc1ccccc1,-26.9
23,CCOc1ccccc1NC(=O)CSc1nnc2ccc(-c3ccncc3)nn12,-54.3

row,Structure (SMILES),"hERG current change (%, negative = inhibition) at 10uM [%]"
1,CCN1CCN(C(=O)/C(=C/c2cccs2)NC(=O)c2ccc(C)c(C)c2)CC1,-75.6
2,COc1cc(OC)c(NC(=O)CCc2nc(-c3ccc(C)cc3)no2)cc1Cl,6.21
3,Cn1c(=NC(=O)C2=NNC(=O)CC2)sc2ccccc21,15.2
4,CCCCC(C(=O)O)C(C)CC(=O)Nc1nncs1 (stereo not shown),13.1
5,Cc1ccc(C(=O)N2CC(=O)Nc3ccc(F)cc3C2c2ccccc2)cc1 (stereo not shown),-4.56
6,CCN(CC(=O)Nc1ccc(Br)cc1)C(=O)Cc1cccc(F)c1,-17.4
7,N/C(=N\OC(=O)CCC1CCCCC1)c1cccc([N+](=O)[O-])c1,-15.1
8,CCn1c(SCC(=O)Nc2ccc(OC)cc2OC)nc2nc3c(cc2c1=O)COC(C)(C)C3,-2.49
9,CN(C)Cc1nc2c(c(=O)[nH]1)C1(CCCCC1)Cc1ccccc1-2,-11.7
10,COc1ccccc1CC(=O)N1CCC(CCC(=O)NC2CC2)CC1,13.8
11,CCOC(=O)/C(C#N)=C1\CCCN1CC(N)=S,2.57
12,CCN1CCN(CCCNC(=O)C2c3ccccc3C(=O)N(c3ccc(OC)cc3)C2c2ccc(OC)cc2)CC1 (stereo not shown),1.22
13,OCC1(Cc2ccccc2Cl)CCN(C/C=C/c2ccccc2)CC1,-68.4
14,CCN(CC)C(=O)C1CCC(C)(C(=O)O)C1(C)C (stereo not shown),3.91
15,O=C(Nc1ccccc1Br)C(=O)N1CCCC1,3.44
16,COc1ccc(Cn2c(=S)[nH]c3cc(OC)c(OC)cc3c2=O)cc1,20.4
17,CC(C)Cc1nc2oc3c(NCC(C)O)ncnc3c2c2c1CCCC2 (stereo not shown),-7.54
18,O=C(NC1CC1)C1CCN(C2CCN(C(=O)/C=C/c3ccc(F)cc3)CC2)CC1,-62.9
19,COc1ccc2cc(CN(CCc3ccccc3)Cc3nnnn3CC3CCCO3)c(=O)[nH]c2c1 (stereo not shown),-31.3
20,CSc1ccc(C(=O)C2CCCN(Cc3cccc4nccnc34)C2)cc1 (stereo not shown),-82.8
21,Cc1cc(-c2cc(-c3ccccc3)on2)nc(NC2CCCC2)n1,15.7
22,COc1ccccc1C1(O)CCN(CC(=O)Nc2nc(-c3ccccc3)cs2)CC1,-56.8
